# Laboratory results as given in PubChem BioAssay (Tox21).
# Inconclusive results are not listed. Entries that show only a call come without a potency. The source made the active and inactive calls. Calls come from the whole dose curve.
# Test: p53 small molecule agonists, cell-based qHTS assay with rat liver microsomes (AID 1963578)
# Conditions: HCT-116 p53RE-bla, beta-lactamase ratio, 16 h; series mostly up to 66 µM; activation: at the top concentration
# Source text: U.S. Tox21 Program National Center for Advancing Translational Sciences [NCATS] Division of Preclinical Innovation [DPI] U.S. Environmental Protection Agency [EPA] National Institutes of Environmental Health Sciences [NIEHS] National Toxicology Program [NTP] U.S. Food and Drug Administration [FDA] Tox21 Assay Overview: p53, a tumor suppressor protein, is activated following cellular insult, including DNA damage and other cellular stresses. The activation of p53 regulates cell fate by inducing DNA repair, cell cycle arrest, apoptosis, or cellular senescence. The activation of p53, therefore, is a good indicator of DNA damage and other cellular stresses. […] The activation of the reporter gene under culture conditions can be detected by fluorescence intensity. This cell line was used to screen the Tox21 10K compound library in the condition of presence of rat liver microsomes and to identify agonists that activate the p53 signaling pathway after in vitro metabolic activation (Ooka et al., Archive of Toxicology 96:1975-1987, 2022).
# Tox21 Assay Protocol Summary: The p53RE-bla cells were dispensed at 4,000cells/3ul/well in 1536-well black-clear bottom plates. After the assay plates were incubated at 37 C, 5% CO2 incubator for 5 hours, 23 nL of compounds dissolved in DMSO, positive controls or DMSO only was transferred to the assay plate. Following compound addition, 3 uL of rat liver microsomes (Molecular Toxicology, Boone, NC) at final concentration of 0.5 mg/mL and 1uL of Beta-Nicotinamide adenine dinucleotide 2-phosphate (NADPH) at final concentration of 0.5 mg/mL were transferred to the assay plate. The plates were incubated at 37 C for 16 hours. 1 uL of LiveBLAzer detection mixture was added to each well and the plates were incubated at room temperature in the dark for 2 h.
Compound,Potency,activation
CC1(C)O[C@@H]2C[C@H]3[C@@H]4C[C@H](F)C5=CC(=O)CC[C@]5(C)[C@H]4[C@@H](O)C[C@]3(C)[C@]2(C(=O)CO)O1,inactive,
Nc1c2c(nc3ccccc13)CCCC2,inactive,
NC(=S)NNC(N)=S,inactive,
CCCCCCCCC(=O)O,,-0.372% (inactive)
C=CC(C)(CCC=C(C)C)OC(C)=O (stereo not given),inactive,
CC(=O)O[C@]1(C(C)=O)CC[C@H]2[C@@H]3C[C@H](C)C4=CC(=O)CC[C@]4(C)[C@H]3CC[C@@]21C,inactive,
CC1=C(/C=C/C(C)=C/C=C/C(C)=C/C(=O)O)C(C)(C)CCC1,inactive,
COc1ccccc1O,inactive,
C=C(C)C(=O)OCCCCCC,inactive,
CC1(C)OC(=O)NC1=O,inactive,
CCN(CC)CCOC(=O)c1ccc(N)cc1,inactive,
OB(O)O,inactive,
NCCN1CCNCC1,inactive,
[Na+],inactive,
CCCCC(CC)COC(=O)C(C#N)=C(c1ccccc1)c1ccccc1 (stereo not given),inactive,
C=CC(=O)OCCC(=O)O,inactive,
c1ccc2cc3c(ccc4ccccc43)cc2c1,,9.1% (inactive)
NC(=O)c1ccccc1O,inactive,
CC(C)(C)[C@@H](O)[C@@H](Cc1ccc(Cl)cc1)n1cncn1,inactive,
Cc1ccccc1C(OCCN(C)C)c1ccccc1 (stereo not given),inactive,

Compound,Potency,activation
C=C[Si](OCCOC)(OCCOC)OCCOC,inactive,
CCOc1ccc(NC(=O)CC(C)O)cc1 (stereo not given),inactive,
C=C(C)C(=O)OCCOC(=O)C(=C)C,,0.578% (inactive)
CCCCCCCC(=O)OCC(O)CO (stereo not given),inactive,
COCN(COC)c1nc(N(COC)COC)nc(N(COC)COC)n1,inactive,
CC(C)=CCl,inactive,
Cc1cc(C2(c3cc(C)c(O)cc3C)OS(=O)(=O)c3ccccc32)c(C)cc1O,,1.24% (inactive)
C=CCc1ccc(O)c(OC)c1,inactive,
C[C@]12CC[C@@H]3c4ccc(O)cc4C[C@@H](CCCCCCCCCS(=O)CCCC(F)(F)C(F)(F)F)[C@H]3[C@@H]1CC[C@@H]2O (stereo not given in full),inactive,
CC(C)Cc1ccc(C(C)C(=O)O)cc1 (stereo not given),inactive,
CCCCCCCCCCCC(=O)OC,inactive,
NC(=O)c1ncn([C@@H]2O[C@H](CO)[C@@H](O)[C@H]2O)n1,inactive,
CCNC(=S)NCC,inactive,
C/C=C1/CC2C=CC1C2 (stereo not given),inactive,
O=C(/C=C/C=C/c1ccc2c(c1)OCO2)N1CCCCC1,,-8.16% (inactive)
CCCCC1(COC(=O)CCC(=O)O)C(=O)N(c2ccccc2)N(c2ccccc2)C1=O,inactive,
O=[N+]([O-])C(CO)(CO)CO,inactive,
CCCCOC(=O)CC(CC(=O)OCCCC)(OC(C)=O)C(=O)OCCCC,inactive,
Cc1ccc(S(=O)(=O)O)cc1C,inactive,
C=Cc1ccc(C)cc1,inactive,
